Experimental data as given in PubChem BioAssay AID1347077 (National Center for Advancing Translational Sciences (NCATS), 2019).
Among all 44,000 compounds or so, fewer than 10 were called active. These entries were drawn from the full list. Values without a mark were called inactive. The call rests on the fitted dose curve; in most records, active means well fitted activation curve with a large enough effect; inconclusive means small, poorly fitted or top-dose-only effect, or another doubt; inactive means no such curve, though single readings can be large or run the other way.

target: Beta-2 adrenergic receptor (Homo sapiens) (UniProt P07550); assay: qHTS assay of beta-arrestin-biased ligands of beta2-adrenergic receptor: NCGC Sytravon Library Screen; settings: HTLA Tango cells, beta-arrestin recruitment, luciferase luminescence, 18 h; series mostly up to 46.1 µM; activation: at the top concentration;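 further: 0% = DMSO and full agonism = EC100 isoproterenol or metaproterenol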
Sequence (P07550 whole entry, looked up): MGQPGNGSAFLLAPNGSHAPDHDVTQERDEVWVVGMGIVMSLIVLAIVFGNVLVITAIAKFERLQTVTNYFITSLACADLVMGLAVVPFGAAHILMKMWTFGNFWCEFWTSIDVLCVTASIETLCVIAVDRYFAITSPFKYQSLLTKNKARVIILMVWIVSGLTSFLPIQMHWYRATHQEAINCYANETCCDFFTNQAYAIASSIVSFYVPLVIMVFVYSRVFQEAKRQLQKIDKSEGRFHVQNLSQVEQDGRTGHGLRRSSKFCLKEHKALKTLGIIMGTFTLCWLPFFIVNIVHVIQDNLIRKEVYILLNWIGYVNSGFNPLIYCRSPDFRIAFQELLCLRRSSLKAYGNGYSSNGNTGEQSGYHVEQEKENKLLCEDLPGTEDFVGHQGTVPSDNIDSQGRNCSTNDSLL
Text: The concept of biased agonism is an emerging concept of molecular pharmacology which proposes that seven transmembrane receptors (7TMRs) or G protein-coupled receptors (GPCRs), exist in multiple signaling conformations and complexes and that ligands (either agonists or antagonists) can induce signaling biased responses for distinct signal transduction cascades. […] Furthermore, accumulating evidence over the last decade has drawn attention to a novel function of beta-arrestins as signal transducers that scaffold various signaling molecules upon activation of 7TMRs. […] This beta-arrestin-biased signaling presumably leads to distinct physiological outcomes from those by G protein activation. Additionally, the active receptor conformations which prefer on this beta-arrestin signaling are likely different from those activating G protein signaling. […] The goal of this screening project will be to discover and optimize novel beta-arrestin-biased ligands for beta2-AR signaling. A luminescent cell-based assay for beta2-AR-mediated agonism, known as the Tango assay, has been validated in which ligand binding of a recombinant beta2-AR and subsequent recruitment of a recombinant beta-arrestin lead to the release of the transcriptional activator tTA, which upregulates transcription of a tTA-responsive luciferase gene. […] Compounds from the NCGC Sytravon Library collection were screened as a concentration-titration series that ranged from 46 microM to 0.6 nM. NIH Molecular Libraries Probe Production Network [MLPCN] NIH Chemical Genomics Center [NCGC] MLPCN Grant: Fast-track/HHSN271700800025C PI: Bryan Roth and Bob Lefkowitz
Tango cells were dispensed into white, solid, tissue-culture-treated 1536-well plates at 1500 cells/well in DMEM, containing 1% fetal bovine serum (FBS). Then, 23 nL of compounds or DMSO were delivered to each well using a pin tool. Plates were incubated at 37 degrees C, 5% CO2 for 18 hr. Then 2.5 uL luminescent substrate mix (in-house prepared: 150 mM Tris-Cl, pH 7.6, 3 mM MgCl2, 1% Triton X-100, 5 mM DTT, 0.5 mM CoA, 0.15 mM ATP, 0.44 mM D-luciferin, final concentrations) was added to each well. Plates were then incubated for 15 minutes at room temperature, and subsequently measured on a ViewLux plate reader for luminescent signal using a clear filter with a 10 second exposure and 2x binning. The %Activity was determined from the corrected luminescence values. […] Concentration-response curves were fitted to the signals arising from the resulting luminescence. The concentration-effect curves were then classified based on curve quality (r2), response magnitude and degree of measured activity, and compounds were subsequently categorized based on their curve class.

| SMILES | activation [%] |
| --- | --- |
| CCc1ccc(NC(=O)Cn2c(=O)n(CCC(=O)NCc3ccc4c(c3)OCO4)c(=O)c3ccccc32)cc1 | 1.01 |
| Cc1cc(C)cc(NC(=O)CSc2nc3nccnc3c(=O)n2CCc2c[nH]c3ccccc23)c1 | -0.453 |
| Cc1c(NC(=O)Cc2ccccc2)cccc1-c1nc2cccnc2s1 | -2.39 |
| COc1ccc(S(=O)(=O)NCC(c2ccc(N(C)C)cc2)N2CCCC2)cc1 (stereo not given) | 1.28 |
| COc1ccc(N2CCN(S(=O)(=O)CCNC(=O)C(c3ccccc3)c3ccccc3)CC2)cc1 | 0.864 |
| N#C/C(=C\c1cccc(F)c1)c1nc(-c2cc3c(ccc4ccccc43)oc2=O)cs1 | -0.271 |
| CCn1c2ccccc2c2nnc(N3CCN(c4cc(C)ccc4C)CC3)nc21 | -0.208 |
| CCOc1ccc(OCC)c(NC(=O)c2c(C)nn(-c3ccccc3)c2-n2cccc2)c1 | -4.02 |
| CCOc1ccc(CNC(=O)c2cc(=O)[nH]c3ccc(S(=O)(=O)N4CCCCC4)cc23)cc1 | -0.314 |
| O=C(CC(NCc1cccnc1)C(=O)O)Nc1ccc(O)cc1 (stereo not given) | 0.126 |
| CCc1nc2onc(C)c2c(=O)n1CC(=O)O | -1.3 |
| CCCCc1nn2c(=O)cc(COC(=O)c3cccc(NC(=O)COc4ccccc4)c3)nc2s1 | 0.38 |
| COc1ccccc1C(=O)OCc1cc(=O)n2nc(-c3cccs3)sc2n1 | -0.913 |
| CCOc1ccccc1CNC(=O)Nc1cn(CC(C)C)c(=O)c2ccccc12 | 0.473 |
| CC(=O)Nc1cc(C(=O)NCc2ccc(F)cc2Cl)ccc1Sc1ccc(Cl)cc1 | 0.0643 |
| O=S(=O)(c1ccc(Cl)cc1)c1nnn2c1nc(NC1CCCC1)c1sccc12 | 3.34 |
| CC(C)(C)c1ccc(C(=O)NCC(c2ccco2)S(=O)(=O)c2ccc(F)cc2)cc1 (stereo not given) | -0.628 |
| COc1ccc(CCNc2nc(-c3ccc(Cl)cc3)cc(C(F)(F)F)n2)cc1OC | 0.359 |
| CCOc1ccc(Nc2ncnc3scc(-c4ccc(OC)cc4)c23)cc1 | 0.966 |
| Cc1cccc(NC(=O)CSc2nnc(CNC(=O)c3cccc(C)c3)n2-c2ccccc2)c1 | 0.652 |
| Cc1c(C(=O)NCc2ccccc2Br)oc2ccc3c(c12)C(=O)CC(C)(C)O3 | 0.769 |
| O=c1c(NCc2cccs2)nccn1-c1ccccc1 | -0.476 |
| COc1ccccc1Nc1c2c(nc3ccc(NC(=O)/C=C/c4cc(OC)c(OC)c(OC)c4)cc13)CCCC2 | -0.0014 |
| CC(=O)N1CCc2cc(Br)cc(S(=O)(=O)CCC(=O)NCCc3ccc(Cl)cc3)c21 | -1.89 |
| Cc1ccccc1CNC(=O)C1CCCN(S(=O)(=O)N(C)c2ccc(F)cc2)C1 (stereo not given) | -0.584 |
| CCOc1cccc(CNC(=O)c2ccc(N3CCCC3)c(NC(=O)Nc3ccccc3CC)c2)c1 | 0.0293 |
| Cc1ccc(CN2CCC(CNC(=O)c3cnn(-c4ccccc4Cl)c3C3CCN(C(=O)OC(C)(C)C)CC3)CC2)cc1 | -0.282 |
| COc1cc(OC)c(NC(=O)Cc2ccc(-n3c(C)nc4cccnc43)cc2)cc1Cl | 0.0247 |

| SMILES | activation [%] |
| --- | --- |
| COc1ccc2c(c1)c(N1CCCC1=O)c(C(=O)Nc1ccc(OC)c(Cl)c1)n2C | 1.84 |
| O=C(CC1N=C2c3ccccc3N=C(SCc3ccc(F)cc3)N2C1=O)NCc1cccs1 (stereo not given) | 10.6 |
| CCOc1ccc(C(=O)c2cn(Cc3ccc(F)cc3)c3ccc(F)cc3c2=O)cc1 | -0.931 |
| COc1ccccc1CNC(=O)CCn1c(=O)c2ccccc2n(CC(=O)Nc2ccc(Br)cc2F)c1=O | -1.31 |
| CCOc1ccc(N(CC)S(=O)(=O)N2CCCC(C(=O)NCc3ccc(Cl)cc3)C2)cc1 (stereo not given) | 2.98 |
| COC(=O)c1cc(S(=O)(=O)N2CCN(c3cc(Cl)ccc3C)CC2)c[nH]1 | 0.398 |
| Cc1ccc(Cl)cc1NC(=O)CSc1nc2ccccc2nc1Cc1ccccc1 | -0.671 |
| COC(=O)c1ccc2c(c1)N(CC(=O)Nc1ccc(C)c(C)c1)C(=O)c1ccccc1S2 | 0.0004 |
| CCc1ccccc1NC(=O)CSc1nnc(-c2ccccc2)c(-c2ccccc2)n1 | 0.425 |
| COc1ccc(-c2c(C)c3ccc(O)c(CN4CCN(C)CC4)c3oc2=O)cc1OC | 0.151 |
| CCOC(=O)c1ccc2c(c1)N(Cc1cccc(OC)c1)C(=O)c1ccccc1S2(=O)=O | -1.14 |
| CCN(Cc1ccccc1)Cc1c(O)ccc2c(=O)c(-c3ccc(Cl)cc3Cl)coc12 | 0.878 |
| COC(=O)c1ccc(Cn2c(SCC(=O)N(C)c3ccccc3)nc3ccccc32)cc1 | 0.519 |
| Cc1ccc(CNC(=O)CCNS(=O)(=O)c2ccc3c(c2)oc(=O)n3C)cc1 | 0.362 |
| CSc1ccc(CCNC(=O)c2cc(C)nc3c2c(C)nn3-c2cccc(F)c2)cc1 | 1.93 |
| COc1cc(NC(=O)c2cc3ccc4cccnc4c3[nH]2)cc(OC)c1OC | 1.03 |
| CCCCCn1c(=O)[nH]c2cc(C(=O)Nc3ccc(F)cc3)ccc2c1=O | 0.0091 |
| Cc1ccc(NC(=O)Nc2sc3nc4n(c(=O)c3c2C)CCC(C)CC4)c(Cl)c1 (stereo not given) | 0.293 |
| Cc1ccc(-n2ncc(C(=O)N(C)Cc3ccccc3)c2-n2cccc2)cc1 | -1.39 |
| COc1ccccc1NC(=O)C1=C(C)Nc2ncnn2C1c1sccc1C (stereo not given) | -0.49 |
| Cc1ccc(CNC(=O)CCC(=O)N2CC(C)Sc3ccccc32)cc1 (stereo not given) | -0.354 |
| COc1ccccc1N1CCN(CCCNC(=O)c2cnn(-c3ccccc3Cl)c2C2CCN(C(=O)OC(C)(C)C)CC2)CC1 | 0.105 |
| Cc1ccc(Cl)cc1NC(=O)C(C)n1nnc2sc(-c3ccccc3)cc2c1=O (stereo not given) | -0.567 |
| Cc1ccc(Cl)cc1NC(=O)Cc1ccc(-n2c(C)nc3cccnc32)cc1 | 1.55 |
| Cc1cc2c(cc3c(SCc4nc(-c5ccccc5)oc4C)nnc(C)n32)o1 | -0.472 |
| Cc1ccc(-c2nn3c(=O)cc(CN4CCN(C(=O)Nc5cccc(C(F)(F)F)c5)CC4)nc3s2)cc1 | -0.373 |
| Cc1ccccc1NC(=O)Cn1c(=O)n(CCc2ccccc2)c(=O)c2ccccc21 | -2.33 |
